SW480 rereplic: DNA re-replication induction in SW480 cells; SW480 DNA re-replication, Hoechst DNA content imaging, 48 h; Potency, µM (titrated, usually from 46.1 µM), most hits filed as activators; 1.8% of 340,000 active; AID 624297; also: nearly all actives have a fitted effect of over 55% in size
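DNA re-replication was detected as more nuclei of elevated Hoechst intensity after 48 hr exposure to compound (23 nL pinned per well of 250 cells).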
KB-V1 MDR tox: KB-V1 MDR subline cytotoxicity. KB-V1 MDR cells viability, CellTiter-Glo, 72 h. Potency, µM (doses to about 46.1 µM), actives largely listed as cytotoxic. 3.4% of 400,000 active; also: nearly all actives have a fitted effect of over 60% in size
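Compound-treated KB-V1 multidrug-resistant cells, 72 h, 37 degrees C; viability by CellTiter-Glo. Fitted qHTS curves give the values.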
HT1080 IDH1KD tx: kills HT-1080 cells with IDH1 knockdown; HT-1080 IDH1 knockdown viability, ATP luminescence, 48 h; 2% of 360,000 active; Potency, µM (doses to about 46.1 µM), actives largely listed as cytotoxic
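Knockdown cells (IDH1KD HT-1080) received compounds 2 h after plating at 750 cells/well and were kept 48 h at 37 °C in 5% FBS RPMI. A CellTiter-Glo luminescence read gave % activity for curve fitting.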
HT1080-NT tox: kills 2HG-producing HT-1080-NT fibrosarcoma cells; HT-1080-NT fibrosarcoma viability, CellTiter-Glo ATP luminescence, 48 h; Potency, µM (titrated, usually from 46.1 µM), actives largely listed as cytotoxic; 1.6% of 360,000 active;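 also: NT is the 2HG producing partner of a matched IDH1 knockdown line; nearly all actives have a fitted effect of over 55% in size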
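Viability of the 2HG-overproducing fibrosarcoma line after 48 hours of compound exposure at 37 degrees C was determined by luminescence with CellTiter-Glo, and concentration-effect curves were then fitted and categorized.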
KB-3-1 tox: kills parental KB-3-1 adenocarcinoma cells; KB-3-1 viability, CellTiter-Glo ATP luminescence, 72 h; Potency, µM (series often up to 46.1 µM), actives largely listed as cytotoxic; 1.4% of 400,000 active; also: nearly all actives have a fitted effect of over 60% in size
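Multi-concentration cytotoxicity screen in KB-3-1 cells grown in DMEM lacking phenol red with 10% FBS. After 72 h at 37 °C with compound, ATP-dependent luminescence was recorded.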
MCF10A rerep: DNA re-replication induction in MCF 10a cells; MCF 10A DNA re-replication, Hoechst nuclear intensity, 48 h; Potency, µM (highest dose often 46.1 µM), actives largely listed as activators; 2.9% of 350,000 active; AID 624296; also: nearly all actives have a fitted effect of over 50% in size
Each line names hits and unclear results; the compound was inactive in the other large screens; ! = a repeat was not active. The list is not random: actives were taken first. Their share in the collection is about 7.9%. Calls follow the shape of the dose curve; as a rule, active = well fitted curve in the direction sought with a large enough effect; inconclusive = small, poorly fitted or top-dose-only effect, or another doubt; inactive = no such curve, though single readings can be large; an effect the other way counts as inactive or inconclusive.

Cc1cc(OCC(=O)Nc2ccc(F)c(F)c2)nc(C(C)C)n1	SW480 rereplic 23µM, HT1080-NT tox inconclusive, MCF10A rerep inconclusive
COc1ccc2c(c1)CCc1c(C(=O)N3CCCc4ccccc43)noc1-2	KB-V1 MDR tox 7.3µM, HT1080 IDH1KD tx inconclusive, HT1080-NT tox inconclusive, KB-3-1 tox 21µM, MCF10A rerep inconclusive
COc1ccc(OC)c(/C=C/C(=O)N2CCCc3ccccc32)c1	KB-V1 MDR tox inconclusive
C/C(CC(C)(C)C1CCCCC1)=N\NC(N)=S	KB-V1 MDR tox inconclusive, HT1080 IDH1KD tx inconclusive, HT1080-NT tox 5µM
COc1ccc(NC(=O)c2ccc(NC(=O)c3cccs3)cc2)cc1	HT1080 IDH1KD tx inconclusive, HT1080-NT tox inconclusive
Cc1ccc2c(c1)c1c(n2CC(O)Cn2c(C)nc3ccccc32)/C(=N\O)CCC1 (stereo not given)	KB-V1 MDR tox inconclusive, HT1080 IDH1KD tx inconclusive, HT1080-NT tox 21µM, KB-3-1 tox inconclusive, MCF10A rerep inconclusive
Cc1occc1-c1nnc(SC(C)C(=O)Nc2ccccc2F)o1 (stereo not given)	KB-V1 MDR tox 10.3µM, HT1080 IDH1KD tx inconclusive, HT1080-NT tox inconclusive, KB-3-1 tox inconclusive
COc1ccc(C2C(=O)N(C3CCCCC3)CC(=O)N2C2CCCC2)cc1 (stereo not given)	KB-V1 MDR tox 2.59µM
COc1nc(OC)nc(N2CCC(C(=O)NCc3cccs3)CC2)n1	KB-V1 MDR tox 18µM
COC(=O)C1=CN(c2ccc(F)cc2)C=C(C(=O)OC)C1c1cccc(Br)c1	SW480 rereplic 23µM, KB-V1 MDR tox inconclusive, KB-3-1 tox inconclusive, MCF10A rerep 15µM
CCOc1ccccc1C(=O)Nc1cccc(-c2ccc3nncn3n2)c1	KB-V1 MDR tox inconclusive
O=[N+]([O-])c1ccc(-c2ccc(S(=O)(=O)NCCN3CCCC3)cc2)cc1	HT1080 IDH1KD tx inconclusive, HT1080-NT tox 18µM, MCF10A rerep inconclusive
COc1cccc(C2C=C(c3ccc(Br)s3)Nc3ncnn32)c1OC (stereo not given)	KB-V1 MDR tox 5.2µM, KB-3-1 tox inconclusive
Cc1ccsc1/C=N\NC(=O)Cn1nnc2ccccc21	SW480 rereplic 18µM, KB-V1 MDR tox inconclusive, HT1080 IDH1KD tx inconclusive, KB-3-1 tox inconclusive, MCF10A rerep inconclusive
O=C(CCl)N1CCN(S(=O)(=O)Cc2ccccc2)CC1	KB-V1 MDR tox inconclusive, HT1080 IDH1KD tx inconclusive, HT1080-NT tox inconclusive, KB-3-1 tox 23µM, MCF10A rerep inconclusive
COc1cccc(C(c2sc3nc(-c4ccco4)nn3c2O)N2CCCC2)c1 (stereo not given)	none (no result: SW480 rereplic, HT1080 IDH1KD tx, HT1080-NT tox, MCF10A rerep)
C[C@H](CO)N1C[C@H](C)[C@@H](CN(C)C)Oc2c(NS(=O)(=O)c3cn(C)cn3)cccc2C1=O	SW480 rereplic 0.92µM
CCc1nc2ccc(C(=O)N3CCN(c4ccccc4)CC3)cn2c1N(C)CCC(C)C	KB-V1 MDR tox 23µM, HT1080 IDH1KD tx 6.5µM, HT1080-NT tox inconclusive, KB-3-1 tox inconclusive (no result: SW480 rereplic, MCF10A rerep)
CCN(C(=O)CCC(=O)N(CC)c1ccccc1)c1ccccc1	none
Cc1ccc(-c2cn(-c3ccccc3)c3[n+]2CCCS3)cc1	HT1080 IDH1KD tx inconclusive, HT1080-NT tox inconclusive, KB-3-1 tox 1.84µM!
S=C(N/N=C/c1ccccc1Cl)Nc1ccccc1	SW480 rereplic inconclusive, HT1080 IDH1KD tx 4µM, HT1080-NT tox 14µM
CC1(c2nnc(-c3ccncc3)o2)CC(c2ccc(Cl)cc2)=NO1 (stereo not given)	MCF10A rerep 9.2µM
CCc1csc(CCNC(=O)C2CCC(=O)N(CCOC)C2)n1 (stereo not given)	none
Cc1nn2c(nc(N3CCCCC3)c3ccccc32)c1C=O	HT1080-NT tox inconclusive
CN1CCN(C=NC2=NN(c3cccc(C(F)(F)F)c3)CC2)CC1	KB-V1 MDR tox 10.3µM, KB-3-1 tox inconclusive
CCN1C(=C2C(=O)c3ccccc3C2=O)C=Cc2ccccc21	KB-V1 MDR tox 1.8µM, KB-3-1 tox inconclusive
CCN1CCN(C(=O)c2ccc(-c3nc4ccccc4s3)s2)CC1	MCF10A rerep inconclusive
O=C(Cn1ncc2c3ccccc3n(Cc3ccccc3F)c2c1=O)NCCN1CCOCC1	none
Cc1c(-c2ccc(F)cc2)nc(N)c(C#N)c1-c1ccco1	HT1080 IDH1KD tx 12.6µM, HT1080-NT tox inconclusive, MCF10A rerep inconclusive
O=C(COC(=O)c1ccc(O)cc1)c1ccc2c(c1)OCCO2	none
CCc1ccccc1NC(=S)NC1CC2CCCC(C1)N2Cc1cccs1 (stereo not given)	KB-V1 MDR tox inconclusive, HT1080 IDH1KD tx inconclusive, HT1080-NT tox inconclusive
O=C(C=Cc1cccc(Cl)c1)c1ccccc1	SW480 rereplic 14.6µM, KB-V1 MDR tox inconclusive, HT1080 IDH1KD tx inconclusive, HT1080-NT tox inconclusive, KB-3-1 tox inconclusive, MCF10A rerep 18.4µM
O=C(N/N=C/c1ccccc1O)NC12CC3CC(CC(C3)C1)C2	HT1080 IDH1KD tx inconclusive, HT1080-NT tox inconclusive, MCF10A rerep inconclusive
COc1ccc(-c2cc(-c3cc(OC)ccc3O)[nH]n2)cc1	KB-V1 MDR tox inconclusive, HT1080 IDH1KD tx inconclusive, HT1080-NT tox inconclusive, MCF10A rerep inconclusive
COc1ccc2cc(-c3cc(C(=O)O)c4ccccc4n3)ccc2c1	HT1080 IDH1KD tx inconclusive, HT1080-NT tox inconclusive, KB-3-1 tox 15µM
CC(=O)NC(c1ccco1)c1ccc2cccnc2c1O (stereo not given)	SW480 rereplic 3.3µM, KB-V1 MDR tox inconclusive, HT1080 IDH1KD tx inconclusive, HT1080-NT tox inconclusive, KB-3-1 tox 8.2µM, MCF10A rerep inconclusive
Cc1ccc(-n2c(C)nnc2SCC(=O)N2CCc3ccccc3C2)cc1C	KB-V1 MDR tox 9.2µM
CCC(=O)Nc1c(S(=O)(=O)c2ccc(C)cc2)c2nc3ccccc3nc2n1C(C)c1ccccc1 (stereo not given)	SW480 rereplic inconclusive, KB-V1 MDR tox inconclusive, MCF10A rerep inconclusive
Cc1cc(C)c2nc(-c3ccccn3)cc(C(=O)NCCc3ccc(S(N)(=O)=O)cc3)c2c1	SW480 rereplic inconclusive, HT1080 IDH1KD tx inconclusive, MCF10A rerep inconclusive
CCc1nc(C)c(-c2ccccc2)c(=O)[nH]1	SW480 rereplic 18µM, MCF10A rerep inconclusive
CC1=C(C(=O)N2CCCCCC2)CC(CC(=O)NCc2cccs2)C(=O)N1CCC1=CCCCC1 (stereo not given)	KB-V1 MDR tox inconclusive (no result: SW480 rereplic, MCF10A rerep)
Cc1cccc(C)c1-n1nnnc1-c1nc2cc(Br)ccc2[nH]c1=O	none (no result: SW480 rereplic, MCF10A rerep)
Cc1ccc(S(=O)(=O)NC2CC(C)(C)N(O)C(C)(C)C2)cc1	KB-V1 MDR tox inconclusive
O=C(N/N=C/c1ccc([N+](=O)[O-])o1)C(O)c1ccccc1 (stereo not given)	SW480 rereplic inconclusive, HT1080-NT tox inconclusive, KB-3-1 tox inconclusive, MCF10A rerep 12µM

High-throughput results as filed in PubChem BioAssay.
